Bim-Mcl-1 – inhibitors of Bim peptide binding to Mcl-1, primary screen, biochemical, bead-based flow cytometry, multiplex | Induced myeloid leukemia cell differentiation protein Mcl-1 (Homo sapiens), Q07820 | Bim peptide-Mcl-1 binding | inhibition, % at 10 µM | hit rate 0.1% among 190,000; in the data active means inhibition above about 40%;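 further: 0% = no compound tracer wells and 100% = peptide blocker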
Target sequence (Q07820 whole entry, looked up): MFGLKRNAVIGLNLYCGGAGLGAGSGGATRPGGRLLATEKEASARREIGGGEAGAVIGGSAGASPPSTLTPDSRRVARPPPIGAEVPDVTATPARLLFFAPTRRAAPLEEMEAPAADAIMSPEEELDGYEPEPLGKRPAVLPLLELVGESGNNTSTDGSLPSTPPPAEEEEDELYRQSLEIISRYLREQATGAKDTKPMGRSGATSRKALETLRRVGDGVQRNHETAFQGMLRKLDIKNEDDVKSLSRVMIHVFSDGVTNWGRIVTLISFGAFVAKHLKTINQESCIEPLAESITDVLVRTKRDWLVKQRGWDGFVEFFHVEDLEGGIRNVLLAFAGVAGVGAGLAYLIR
Mcl1-Noxa inh – Mcl-1/Noxa binding inhibitors, primary screen, biochemical, TR-FRET, 1536-well; hit rate 1.5% among 220,000; Induced myeloid leukemia cell differentiation protein Mcl-1 (Homo sapiens), Q07820; inhibition, % at 21.7 µM; TR-FRET Mcl-1/Noxa peptide binding, 2 h;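 active means compounds that cut the protein-peptide binding signal by more than 50% relative to plate controls in a single-dose test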;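 further: His-tagged Mcl-1 with rhodamine Noxa BH3 peptide and terbium anti-His antibody; 0% = Mcl-1 plus Noxa peptide wells and 100% = peptide-only wells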
MCL1-BIM inh – inhibitors of MCL1 binding to BIM-BH3, primary screen, biochemical, fluorescence polarization; Induced myeloid leukemia cell differentiation protein Mcl-1 (Homo sapiens), Q07820; GST-MCL1 / FITC-Bim-BH3 fluorescence polarization; inhibition, % at 10.9 µM; hit rate 0.68% among 320,000;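 active means inhibition above the mean inhibition of all tested compounds plus 3 SD, set per campaign, cut at about 40% in these data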;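 further: 0% = DMSO wells and 100% = unlabeled Bim-BH3 peptide control; higher means more loss of mP so more displacement of Bim peptide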
Mcl1-Bid inh – Mcl-1/Bid binding inhibitors, primary screen, biochemical, TR-FRET, 1536-well | Induced myeloid leukemia cell differentiation protein Mcl-1 (Homo sapiens), Q07820 | TR-FRET Mcl-1/Bid-Dy647 peptide binding | inhibition, % at 21.7 µM | hit rate 0.97% among 220,000;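 active means compounds that cut the binding signal by more than half at the single screening dose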;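 further: His-tagged Mcl-1 with europium anti-His antibody binding Bid BH3 peptide; 0% = Mcl-1 plus peptide wells and 100% = peptide-only wells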
* hit, by the source's call; . = not tested or not shown; ! = not active in a repeat. Rows were chosen to be rich in hits. Some 2% of all compounds tested hit in one or more screens of this group.

SMILES	Bim-Mcl-1	Mcl1-Noxa inh	MCL1-BIM inh	Mcl1-Bid inh
COCC(C)NC(=O)c1noc2c1CCc1cc(OC)ccc1-2 (stereo unspecified)	0	1	-1	-8
CCS(=O)(=O)c1nc2ccccc2n1Cc1ccccn1	-5	12	5	1
N/C(=N\N=C/c1ccc(Br)cc1)N/N=C\c1ccc(Br)cc1	40*	8	4	-10
Cc1onc(-c2c(Cl)cccc2Cl)c1C(N)=S	-4	16	4	51*
N#C/C(=C/c1ccc(-c2cc([N+](=O)[O-])ccc2Cl)o1)C(N)=O	.	70*	28	57*
Cc1ccc(-n2c(SCC(=O)N/N=C/c3c(C)nn(-c4ccccc4)c3C)nc3ccccc3c2=O)cc1	-3	-27	14	53*
O=C1NC2=C(C(=O)CCC2)C(c2ccccc2Cl)N1 (stereo unspecified)	.	.	3	.
O=C(O)c1cc(-c2ccc(/C=C3/SC(=S)N(Cc4ccccc4)C3=O)o2)ccc1Cl	16	85*	.	101*
COc1ccc(CCNC(=O)C2CCN(S(=O)(=O)c3cccc4nonc34)CC2)cc1OC	-4	66*	-2	-2
c1ccc(-c2nc(-c3ccco3)n3ccccc23)cc1	4	25	45*	-1
Cc1ccc(C(=O)O)cc1-c1ccc(/C=C2\SC(=O)N(CC(=O)Nc3ccccc3)C2=O)o1	4	47	18	-56
COc1cc2c(C(=O)Nc3ccccc3F)cn(C)c(=O)c2cc1OC	.	.	-2	.
O=C(N/N=C/C(Cl)=C/c1ccc([N+](=O)[O-])cc1)C(=O)Nc1ccc(C(=O)O)cc1	.	34	-1	10
O=C(Nc1ccccc1F)c1ccc2ncsc2c1	.	.	9	.
Cc1cc(CC(=O)O)c2oc(-c3ccoc3)cc(=O)c2c1	.	.	47*	.
COc1ccc(-c2nn(C)c(=O)c3ccccc23)cc1CNC(=O)NC1CCCCC1	1	-19	-15	62*
CCN(CC)Cc1cc(O)c(CN(CC)CC)cc1O	0	98*	.	-100
O=C(CS(=O)CC(=O)NC12CC3CC(CC(C3)C1)C2)Nc1ccc(F)cc1 (stereo unspecified)	.	.	9	.
N#Cc1cc2cc3c(cc2nc1N1CCCCC1)OCCO3	0	6	6	-7
CCN(CC)C(=O)CN1CCN(c2ncccn2)CC1	-6	0	3	56*
CC(=O)Nc1sc(N/N=C/c2ccc(N(C)C)cc2)nc1-c1ccc(C)cc1	.	31	.	-62
O=C(Cn1c(=O)n(Cc2ccccc2)c(=O)c2ccccc21)NCc1ccco1	3	-8	3	-37
CCOc1ccccc1OCC(=O)O	-1	12	-2	9
CS(=O)(=O)N(CC(=O)N1CCN(Cc2ccccc2)CC1)c1cccc([N+](=O)[O-])c1	.	.	4	.
COc1ccccc1N=c1scc(-c2ccc3c(c2)NC(=O)CO3)n1CC1CCCO1 (stereo unspecified)	-1	-2	-1	-18
SMILES	Bim-Mcl-1	Mcl1-Noxa inh	MCL1-BIM inh	Mcl1-Bid inh
O=c1oc2ccccc2c(Nc2ccc3ccccc3c2)c1[N+](=O)[O-]	0	67*	4	39
Cc1nn(CCc2nn[nH]n2)c2nc(-c3ccc(C4CCCCC4)cc3)cc(C(F)(F)F)c12	0	-45	6	59*
CN(C)/C=C/C(=O)c1ccc(Cl)cc1Cl	0	1	-6	-39
COc1ccc2ccccc2c1C1CC(=O)N2CN(C3CCCCC3)CSC2=C1C#N (stereo unspecified)	-8	63*	-19	-6
Oc1ccc2ccccc2c1C1Nc2cccc3cccc(c23)N1	1	51*	13	20
COC(=O)c1c(NC(=O)Cc2cccs2)sc2c1CCCC2	-6	80*	15	22
O=C(Nc1ccc2c(c1)nc1n2CCOC1)c1ccco1	-2	10	2	-7
CN(C)C(CNC(=O)CNC(=O)c1ccc2ccccc2c1)c1ccccc1 (stereo unspecified)	.	.	0	.
O=C(N/N=C/c1ccc(O)cc1)c1cccc(N/N=C/c2ccc(O)cc2)c1	.	80*	3	-31
O=C1/C(=C/c2ccccn2)SC(=S)N1c1ccc(O)cc1	.	77*	-3	31
O=C1NC(=S)S/C1=C\C=C\c1ccc([N+](=O)[O-])o1	.	103*	.	21
Clc1ccc2c(N/N=C/c3cccc(Br)c3)ccnc2c1	10	47	-28	60*
c1ccc(-c2cc(-c3nnc4n3N=C(c3ccc5ccccc5c3)CS4)[nH]n2)cc1	0	31	2	58*
Cn1c2c(c(=O)n(C)c1=O)C1c3cc(Cl)ccc3OCC1CO2 (stereo unspecified)	0	2	3	96*
O=C(NC1CCCCC1)c1cc(-c2ccccn2)nc2ccccc12	0	6	-10	-2
CCCC(=O)Nc1sc(C)c(C)c1C#N	0	-1	2	-36
N#Cc1nc(-c2ccc(OCc3ccccc3)cc2)oc1NCc1cccnc1	-2	8	-3	-13
COCCNC(=O)c1noc2c1CCc1cc(OC)ccc1-2	-4	65*	9	1
COc1cc(C(=O)NNC(=S)NCc2ccco2)cc(OC)c1OC	-1	0	2	-55
O=C(CSc1nnc(-c2ccc(O)cc2)n1Cc1ccccc1)NNC(=O)c1ccc(Br)cc1	-2	25	-1	-29
Cc1cc(-c2nnc3n2N=C(c2ccc(-c4ccccc4)cc2)CS3)n[nH]1	7	4	-2	7
Cc1ccc2c(c1)c(-c1ccccc1)nc1nnnn12	-1	-8	-12	5
O=c1c(C(c2ccccc2)c2c(O)sc3ccccc3c2=O)c(O)sc2ccccc12	-5	53*	8	71*
CN(C)c1ccc(NC(=O)c2ccc(COc3cccc(Cl)c3)o2)cc1	0	85*	4	-12
O=C(NCCc1c[nH]c2ccccc12)C1CCC(=O)N(CCc2cccc(F)c2)C1 (stereo unspecified)	.	.	-3	.
SMILES	Bim-Mcl-1	Mcl1-Noxa inh	MCL1-BIM inh	Mcl1-Bid inh
CC(=O)N[C@H]1[C@H](OC2CCCCC2)O[C@H](COC(C)=O)[C@@H](OC(C)=O)[C@@H]1OC(C)=O	.	.	15	.
Cc1cc(C)cc(N(C(C)C(=O)N2CCOCC2)S(C)(=O)=O)c1 (stereo unspecified)	-1	10	9	53*
CCN(c1ccc(NC(=O)CN2C(=O)NC3(CCOc4ccccc43)C2=O)cc1)C(C)C (stereo unspecified)	-2	66*	1	12
Cc1cccc(-n2ncc3c2CCCC3NC(=O)C2=CC(=O)CC(C)(C)O2)c1C (stereo unspecified)	.	.	2	.
O=c1[nH]c(/C=C/c2ccccc2[N+](=O)[O-])nc2ccccc12	-10	4	0	54*
C[C@@H]1Cc2c(O)c(O)cc(O)c2C(=O)O1	.	15	6	-99
COc1ccc(CNC(=O)c2ccccc2SCC(=O)NCc2ccco2)cc1	.	.	7	.
Cc1cc(/C=c2\sc3nc4ccccc4n3c2=O)c(C)n1-c1ccc(C(=O)O)cc1	0	65*	.	-12

Bioassay records: PubChem, several laboratories
